This assay has as its target Nonstructural protein 3 (Zika virus) (UniProt A0A024AXB9).

Among all 2,700 compounds or so, about 160 (5.9%) showed an effect of 50% or more. The sample as a whole holds a higher share of strong results than the screen did.

Chain of Nonstructural protein 3 (Zika virus) (A0A024AXB9 as listed by the source): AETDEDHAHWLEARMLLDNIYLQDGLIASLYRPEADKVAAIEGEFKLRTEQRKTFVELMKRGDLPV

On to `O=C(c1cc(Cl)ccc1NS(=O)(=O)c1ccc(Oc2ccccc2Cl)cc1)N1CCC[C@@H]1CO`, for which the inhibition (in general, the change of the read-out against control, counted positive when it falls) turned out to be 6.57% (PRVABC59, Concentration 49.5 uM, Number of replicates 2.0, Standard deviation 0.644882859919004 %); 37.2% (PRVABC59, Concentration 99.01 uM, Number of replicates 2.0, Standard deviation 0.07876403049715877 %); 69.4% (PRVABC59, Concentration 198.0 uM, Number of replicates 2.0, Standard deviation 0.031176529605690447 %).

Consider `CC[C@H]1CCN(C(=O)c2cc(Cl)ccc2NS(=O)(=O)c2ccc(Oc3ccccc3Cl)cc2)C1`, for which the inhibition worked out at 9.4% (PRVABC59, Concentration 49.5 uM, Number of replicates 2.0, Standard deviation 0.8056939918249262 %); 15.3% (PRVABC59, Concentration 99.01 uM, Number of replicates 2.0, Standard deviation 0.9468131045821944 %); 23.5% (PRVABC59, Concentration 198.0 uM, Number of replicates 2.0, Standard deviation 0.6022197968075486 %).

For `O=C(c1cc(Cl)ccc1NS(=O)(=O)c1ccc(Oc2ccccc2Cl)cc1)N1CCCC1`, the inhibition came to 9.57% (PRVABC59, Concentration 49.5 uM, Number of replicates 2.0, Standard deviation 2.8745469037851152 %); 14.4% (PRVABC59, Concentration 99.01 uM, Number of replicates 2.0, Standard deviation 3.402955430557717 %); 20% (PRVABC59, Concentration 198.0 uM, Number of replicates 2.0, Standard deviation 3.9207965622968795 %).

As for `O=C(c1cc(Cl)ccc1NS(=O)(=O)c1ccc(Oc2ccccc2Cl)cc1)N1CC[C@H](CO)C1`, the inhibition (PRVABC59, Concentration 49.5 uM, Number of replicates 2.0, Standard deviation 0.6366783858004793 %) was determined as 4.61%; the inhibition (PRVABC59, Concentration 99.01 uM, Number of replicates 2.0, Standard deviation 1.3685297503351668 %) was 11.5%; the inhibition (PRVABC59, Concentration 198.0 uM, Number of replicates 2.0, Standard deviation 0.3954655654516591 %) is 72.9%.

Take `Cc1cnccc1NC(=O)c1cccn(CC2CCNCC2)c1=O`: the inhibition was 0.531% (PRVABC59, Concentration 49.5 uM, Number of replicates 2.0, Standard deviation 3.2606712103202136 %); 3.91% (PRVABC59, Concentration 99.01 uM, Number of replicates 2.0, Standard deviation 2.3019517896210857 %); 7.25% (PRVABC59, Concentration 198.0 uM, Number of replicates 2.0, Standard deviation 2.0430462280295743 %).

Regarding `c1ccc2c([C@H]3CCN(CC[C@H]4CCCOC4)C3)c[nH]c2c1`, the inhibition runs as follows: (PRVABC59, Concentration 49.5 uM, Number of replicates 2.0, Standard deviation 1.010318627219257 %) 5.96%; (PRVABC59, Concentration 99.01 uM, Number of replicates 2.0, Standard deviation 2.5976606536818863 %) 9.61%; (PRVABC59, Concentration 198.0 uM, Number of replicates 2.0, Standard deviation 2.1960692966802595 %) 20.4%.

For `CCn1ccnc(N2CC[C@H](c3ccn[nH]3)C2)c1=O`, the inhibition (PRVABC59, Concentration 49.5 uM, Number of replicates 2.0, Standard deviation 1.2586397664505307 %) worked out at 6.21%; the inhibition (PRVABC59, Concentration 99.01 uM, Number of replicates 2.0, Standard deviation 2.3660377586558408 %) was 15.1%; the inhibition (PRVABC59, Concentration 198.0 uM, Number of replicates 2.0, Standard deviation 2.03279173119948 %) worked out at 28.1%.

As for `NCc1cccc(NC(=O)[C@@H](NC(=O)OCc2ccccc2)c2ccc(F)cc2)c1`, the inhibition was 1.43% (PRVABC59, Concentration 49.5 uM, Number of replicates 2.0, Standard deviation 0.5315909510099626 %); 8.36% (PRVABC59, Concentration 99.01 uM, Number of replicates 2.0, Standard deviation 0.7442277023062145 %); 25.7% (PRVABC59, Concentration 198.0 uM, Number of replicates 2.0, Standard deviation 0.5134389777058966 %).

Consider `NCc1cccc(NC(=O)c2ccc(OCc3ccccc3)cc2)c1`, for which the inhibition is 1.2% (PRVABC59, Concentration 49.5 uM, Number of replicates 2.0, Standard deviation 1.3665778981704908 %); 22.5% (PRVABC59, Concentration 99.01 uM, Number of replicates 2.0, Standard deviation 3.6407499729049095 %); 26.6% (PRVABC59, Concentration 198.0 uM, Number of replicates 2.0, Standard deviation 29.263434924261905 %).

Consider `CCCCCC(=O)N[C@H](C(=O)NCc1ccc(NC(=N)N)cc1)c1ccc(OCc2ccccc2)cc1`, for which the inhibition (PRVABC59, Concentration 49.5 uM, Number of replicates 2.0, Standard deviation 4.889627391275408 %) is 4.26%; the inhibition (PRVABC59, Concentration 99.01 uM, Number of replicates 2.0, Standard deviation 2.962062980256652 %) came out at 19.3%; the inhibition (PRVABC59, Concentration 198.0 uM, Number of replicates 2.0, Standard deviation 2.9458988209157537 %) amounted to 67.5%.

In the case of `NCc1cccc(NC(=O)Cc2ccc(OCc3ccccc3)cc2)c1`, the inhibition was -0.82% (PRVABC59, Concentration 49.5 uM, Number of replicates 2.0, Standard deviation 0.6755896628980406 %); 8.98% (PRVABC59, Concentration 99.01 uM, Number of replicates 2.0, Standard deviation 0.4165875428765907 %); 40.9% (PRVABC59, Concentration 198.0 uM, Number of replicates 2.0, Standard deviation 2.4964043674210097 %).

With `NCc1cccc(CNC(=O)[C@@H](NC(=O)OCc2ccccc2)c2ccc(OCc3ccccc3)cc2)c1`, the inhibition amounted to 99.2% (PRVABC59, Concentration 49.5 uM, Number of replicates 2.0, Standard deviation 0.160775728553173 %); 99% (PRVABC59, Concentration 99.01 uM, Number of replicates 2.0, Standard deviation 0.12446874737194843 %); 98.1% (PRVABC59, Concentration 198.0 uM, Number of replicates 2.0, Standard deviation 0.3293253590204834 %).

For `C[C@@H](C(=O)Nc1cccc(CN)c1)c1ccc(OCc2ccccc2)cc1`, the inhibition (PRVABC59, Concentration 49.5 uM, Number of replicates 2.0, Standard deviation 0.17467234529733644 %) was -0.009%; the inhibition (PRVABC59, Concentration 99.01 uM, Number of replicates 2.0, Standard deviation 10.257482850017862 %) turned out to be 21.6%; the inhibition (PRVABC59, Concentration 198.0 uM, Number of replicates 2.0, Standard deviation 0.22285904793408415 %) was 62.2%.

As for `NCc1cccc(NC(=O)[C@@H](NC(=O)OCc2ccccc2)c2ccc(Br)cc2)c1`, the inhibition reads like this: (PRVABC59, Concentration 49.5 uM, Number of replicates 2.0, Standard deviation 0.867338983981324 %) 10%; (PRVABC59, Concentration 99.01 uM, Number of replicates 2.0, Standard deviation 0.4728161592371566 %) 98.2%; (PRVABC59, Concentration 198.0 uM, Number of replicates 2.0, Standard deviation 0.18671930544775084 %) 97.9%.

As to `NCc1cccc(NC(=O)[C@@H](NC(=O)OCc2ccccc2)c2ccc(F)c(F)c2)c1`, the inhibition reads like this: (PRVABC59, Concentration 49.5 uM, Number of replicates 2.0, Standard deviation 0.33969955290034887 %) -2.45%; (PRVABC59, Concentration 99.01 uM, Number of replicates 2.0, Standard deviation 0.8168349211729018 %) 6.3%; (PRVABC59, Concentration 198.0 uM, Number of replicates 2.0, Standard deviation 1.2939689407463024 %) 43.9%.

Regarding `c1ccc2c([C@H]3CCN(CCC4CCOCC4)C3)c[nH]c2c1`, the inhibition is 12.1% (PRVABC59, Concentration 49.5 uM, Number of replicates 2.0, Standard deviation 1.2406953242285323 %); 18.5% (PRVABC59, Concentration 99.01 uM, Number of replicates 2.0, Standard deviation 0.23839741086829247 %); 27.9% (PRVABC59, Concentration 198.0 uM, Number of replicates 2.0, Standard deviation 0.8459297336369422 %).

As to `O=S(=O)(Nc1ccc(Oc2ccccc2Cl)cc1)c1c[nH]c2ccc(Cl)cc12`, the inhibition is, setting by setting: (PRVABC59, Concentration 49.5 uM, Number of replicates 2.0, Standard deviation 1.8433959322838933 %) 11%; (PRVABC59, Concentration 99.01 uM, Number of replicates 2.0, Standard deviation 3.1252865977713378 %) 14.3%; (PRVABC59, Concentration 198.0 uM, Number of replicates 2.0, Standard deviation 3.9544884158217 %) 39%.

On to `O=C1NCc2ccccc2C12CCN(Cc1cc3ccc(F)cc3[nH]1)CC2`, for which the inhibition reads like this: (PRVABC59, Concentration 49.5 uM, Number of replicates 2.0, Standard deviation 3.3747851513626115 %) 6.9%; (PRVABC59, Concentration 99.01 uM, Number of replicates 2.0, Standard deviation 2.4802388593809592 %) 13.2%; (PRVABC59, Concentration 198.0 uM, Number of replicates 2.0, Standard deviation 2.1357042200194405 %) 18.5%.

Regarding `NCc1ccc(NC(=O)[C@@H](NC(=O)OCc2ccccc2)c2ccc(OCc3ccccc3)cc2)cc1`, the inhibition is, setting by setting: (PRVABC59, Concentration 49.5 uM, Number of replicates 2.0, Standard deviation 1.551749181482573 %) 7.22%; (PRVABC59, Concentration 99.01 uM, Number of replicates 2.0, Standard deviation 2.287213711046402 %) 11.8%; (PRVABC59, Concentration 198.0 uM, Number of replicates 2.0, Standard deviation 0.9961100816492645 %) 23%.

Take `NC1(c2cccc(NC(=O)[C@@H](NC(=O)OCc3ccccc3)c3ccc(OCc4ccccc4)cc3)c2)CCC1`: the inhibition (PRVABC59, Concentration 49.5 uM, Number of replicates 2.0, Standard deviation 2.468656231060589 %) amounted to 14.2%; the inhibition (PRVABC59, Concentration 99.01 uM, Number of replicates 2.0, Standard deviation 1.4495575723595426 %) turned out to be 30.7%; the inhibition (PRVABC59, Concentration 198.0 uM, Number of replicates 2.0, Standard deviation 0.13484294125181392 %) stood at 82.7%.

For `CCCCCC(=O)N[C@H](C(=O)N1CCC(CN)CC1)c1ccc(OCc2ccccc2)cc1`, the inhibition by setting is: (PRVABC59, Concentration 49.5 uM, Number of replicates 2.0, Standard deviation 1.1847944417619873 %) 5.06%; (PRVABC59, Concentration 99.01 uM, Number of replicates 2.0, Standard deviation 0.3935504126553241 %) 10.8%; (PRVABC59, Concentration 198.0 uM, Number of replicates 2.0, Standard deviation 0.8347422741682105 %) 26.5%.

On to `CCCCCC(=O)N[C@H](C(=O)NCc1cccc(CN)c1)c1ccc(OCc2ccccc2)cc1`, for which the inhibition (PRVABC59, Concentration 49.5 uM, Number of replicates 2.0, Standard deviation 0.8118332703664171 %) is -3.7%; the inhibition (PRVABC59, Concentration 99.01 uM, Number of replicates 2.0, Standard deviation 11.543494465765306 %) was determined as 89.7%; the inhibition (PRVABC59, Concentration 198.0 uM, Number of replicates 2.0, Standard deviation 0.4445743989869767 %) came out at 99%.

For `CCCCCC(=O)N[C@H](C(=O)NCc1ccc(N)nc1)c1ccc(OCc2ccccc2)cc1`, the inhibition reads like this: (PRVABC59, Concentration 49.5 uM, Number of replicates 2.0, Standard deviation 0.04494641077638166 %) -2.18%; (PRVABC59, Concentration 99.01 uM, Number of replicates 2.0, Standard deviation 0.3023657059020049 %) 1.76%; (PRVABC59, Concentration 198.0 uM, Number of replicates 2.0, Standard deviation 0.018387068425059654 %) -1.18%.

`NCc1cccc(NC(=O)[C@@H](NC(=O)OCc2ccccc2)c2ccc(OCc3ccccc3)cc2)c1`: the inhibition runs as follows: (PRVABC59, Concentration 49.5 uM, Number of replicates 2.0, Standard deviation 0.012122107981309298 %) 99.6%; (PRVABC59, Concentration 99.01 uM, Number of replicates 2.0, Standard deviation 0.01616281064174573 %) 99.1%; (PRVABC59, Concentration 198.0 uM, Number of replicates 2.0, Standard deviation 0.06465124256698292 %) 97.8%.
